Test results taken from PubChem BioAssay AID1159580 (chemical genetic matrix, 2015).
In all, about 5,500 compounds went through this assay and about 2,000 (36%) were called active. Roughly 18% stayed inconclusive and do not appear here. Rule as the data show it: active = normalized growth mostly below about 0.91 (no sharp cut-off); inconclusive = no clear call, values can overlap the other calls; inactive = mostly above about 0.92. Some of the results follow.

Assay: chemical genetic growth profiling, strain panel (AID 1159580);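 also: tested at 20 µM; growth read once vehicle control cultures reached saturation at 30 °C; 1 = growth at the plate median or of vehicle wells; lower values mean less growth of the strain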
Conditions: growth OD

Measured: normalized growth

NCC(O)CC(=O)O (centres undefined)
inactive: S. cerevisiae deletion strains, locus YKL009W, strain mrt4, hits give low values 0.991 | S. cerevisiae deletion strains, locus YKL068W, hits give low values 0.999 | S. cerevisiae deletion strains, locus YKL085W, strain MDH1 (second series), hits give low values 1 | S. cerevisiae deletion strains, locus YKL085W, strain MDH1, hits give low values 1 | S. cerevisiae deletion strains, locus YKL160W, strain elf1, hits give low values 1.02 | S. cerevisiae deletion strains, locus YKL190W, strain CNB1, hits give low values 1.02 | S. cerevisiae deletion strains, locus YKR001C, strain vps1, hits give low values 1 | S. cerevisiae deletion strains, locus YKR026C, strain gcn3, hits give low values 0.959 | S. cerevisiae deletion strains, locus YKR091W, strain srl3, hits give low values 0.974 | S. cerevisiae deletion strains, locus YLL001W, strain dnm1, hits give low values 0.987 | S. cerevisiae deletion strains, locus YLL026W, hits give low values 0.996 | S. cerevisiae deletion strains, locus YLL041C, strain sdh2, hits give low values 1 | S. cerevisiae deletion strains, locus YLR027C, strain aat2, hits give low values 0.97 | S. cerevisiae deletion strains, locus YLR039C, strain RIC1, hits give low values 1.04 | S. cerevisiae deletion strains, locus YLR058C, strain SHM2, hits give low values 1.02 | S. cerevisiae deletion strains, locus YLR102C, strain apc9, hits give low values 1 | S. cerevisiae deletion strains, locus YLR113W, strain HOG1, hits give low values 0.976 | S. cerevisiae deletion strains, locus YLR221C, strain rsa3, hits give low values 1.01 | S. cerevisiae deletion strains, locus YLR258W, strain gsy2, hits give low values 1 | S. cerevisiae deletion strains, locus YLR262C, strain YPT6 (second series), hits give low values 1 | S. cerevisiae deletion strains, locus YLR262C, strain YPT6, hits give low values 1.03 | S. cerevisiae deletion strains, locus YLR268W, strain sec22, hits give low values 0.998 | S. cerevisiae deletion strains, locus YLR320W, strain mms22, hits give low values 1 | S. cerevisiae deletion strains, locus YLR330W, strain CHS5, hits give low values 1.01 | S. cerevisiae deletion strains, locus YLR342W, strain FKS1 (second series), hits give low values 1.02 | S. cerevisiae deletion strains, locus YLR342W, strain FKS1, hits give low values 0.968 | S. cerevisiae deletion strains, locus YLR357W, strain rsc2, hits give low values 0.972 | S. cerevisiae deletion strains, locus YLR370C, strain arc18, hits give low values 0.973 | S. cerevisiae deletion strains, locus YLR371W, strain rom2, hits give low values 1 | S. cerevisiae deletion strains, locus YLR384C, strain iki3, hits give low values 0.979 | S. cerevisiae deletion strains, locus YLR418C, strain cdc73, hits give low values 0.988 | S. cerevisiae deletion strains, locus YML016C, strain PPZ1, hits give low values 1.01 | S. cerevisiae deletion strains, locus YML032C, strain rad52, hits give low values 1.01 | S. cerevisiae deletion strains, locus YML120C, strain ndi1, hits give low values 0.994 | S. cerevisiae deletion strains, locus YML124C, strain tub3, hits give low values 1 | S. cerevisiae deletion strains, locus YMR058W, strain fet3, hits give low values 0.972 | S. cerevisiae deletion strains, locus YMR078C, strain ctf18, hits give low values 1 | S. cerevisiae deletion strains, locus YMR125W, strain sto1, hits give low values 0.958 | S. cerevisiae deletion strains, locus YMR129W, hits give low values 0.978 | S. cerevisiae deletion strains, locus YMR205C, strain PFK2, hits give low values 0.965 | S. cerevisiae deletion strains, locus YMR223W, strain ubp8, hits give low values 1 | S. cerevisiae deletion strains, locus YMR231W, strain pep5, hits give low values 0.968 | S. cerevisiae deletion strains, locus YMR263W, strain SAP30, hits give low values 1.01 | S. cerevisiae deletion strains, locus YMR307W, strain GAS1, hits give low values 0.988 | S. cerevisiae deletion strains, locus YNL067W, strain RPL9B, hits give low values 1.01 | S. cerevisiae deletion strains, locus YNL071W, strain lat1, hits give low values 0.981 | S. cerevisiae deletion strains, locus YNL128W, strain TEP1, hits give low values 1.02 | S. cerevisiae deletion strains, locus YNL183C, strain NPR1, hits give low values 0.931 | S. cerevisiae deletion strains, locus YNL209W, strain ssb2, hits give low values 0.985 | S. cerevisiae deletion strains, locus YNL233W, strain BNI4, hits give low values 1.04 | S. cerevisiae deletion strains, locus YNL248C, strain rpa49, hits give low values 1.02 | S. cerevisiae deletion strains, locus YNL250W, strain rad50, hits give low values 0.99 | S. cerevisiae deletion strains, locus YNL271C, strain bni1, hits give low values 0.992 | S. cerevisiae deletion strains, locus YNL298W, strain CLA4, hits give low values 0.992 | S. cerevisiae deletion strains, locus YNL307C, strain MCK1, hits give low values 1.01 | S. cerevisiae deletion strains, locus YNL322C, strain KRE1 (second series), hits give low values 0.958 | S. cerevisiae deletion strains, locus YNL322C, strain KRE1, hits give low values 1.02 | S. cerevisiae deletion strains, locus YNR049C, strain mso1, hits give low values 0.983 | S. cerevisiae deletion strains, locus YNR052C, strain pop2, hits give low values 1 | S. cerevisiae deletion strains, locus YOL006C, strain TOP1, hits give low values 0.988 | S. cerevisiae deletion strains, locus YOL012C, strain htz1 0.788 | S. cerevisiae deletion strains, locus YOL147C, strain pex11, hits give low values 1 | S. cerevisiae deletion strains, locus YOR001W, strain rrp6, hits give low values 1.02 | S. cerevisiae deletion strains, locus YOR061W, strain CKA2, hits give low values 1.01 | S. cerevisiae deletion strains, locus YOR069W, strain VPS5, hits give low values 1.01 | S. cerevisiae deletion strains, locus YOR070C, strain gyp1, hits give low values 0.991 | S. cerevisiae deletion strains, locus YOR080W, strain dia2, hits give low values 0.979 | S. cerevisiae deletion strains, locus YOR083W, strain WHI5, hits give low values 1.03 | S. cerevisiae deletion strains, locus YOR106W, strain vam3, hits give low values 0.978 | S. cerevisiae deletion strains, locus YOR136W, strain idh2, hits give low values 1 | S. cerevisiae deletion strains, locus YOR144C, strain elg1, hits give low values 0.999 | S. cerevisiae deletion strains, locus YOR184W, strain ser1, hits give low values 1 | S. cerevisiae deletion strains, locus YOR231W, strain MKK1, hits give low values 1.02 | S. cerevisiae deletion strains, locus YOR265W, strain rbl2, hits give low values 0.989 | S. cerevisiae deletion strains, locus YOR270C, strain vph1, hits give low values 0.987 | S. cerevisiae deletion strains, locus YOR290C, strain snf2, hits give low values 0.938 | S. cerevisiae deletion strains, locus YOR316C, strain cot1, hits give low values 1.01 | S. cerevisiae deletion strains, locus YPL051W, strain arl3, hits give low values 1.02 | S. cerevisiae deletion strains, locus YPL078C, strain atp4, hits give low values 0.998 | S. cerevisiae deletion strains, locus YPL106C, strain sse1, hits give low values 0.985 | S. cerevisiae deletion strains, locus YPL240C, strain hsp82, hits give low values 1 | S. cerevisiae deletion strains, locus YPL241C, strain CIN2, hits give low values 1.01 | S. cerevisiae deletion strains, locus YPL256C, strain CLN2, hits give low values 1.01 | S. cerevisiae deletion strains, locus YPR119W, strain clb2, hits give low values 0.996 | S. cerevisiae deletion strains, locus YPR141C, strain kar3, hits give low values 0.994 | S. cerevisiae deletion strains, locus YPR163C, strain tif3, hits give low values 0.993 | S. cerevisiae deletion strains, locus YPR167C, strain met16, hits give low values 0.995 | S. cerevisiae deletion strains, strain wtn01, hits give low values 0.99 | S. cerevisiae strains, strain wild type, hits give low values 1.02
